For 28 compounds, Inhibition results are on record in ChEMBL document CHEMBL4513146, “CO-ADD screening of Karazin Kharkiv National University (Ukraine) compounds”.

The subject of one test is Klebsiella pneumoniae. To be noted: Concentration 32 ug.mL-1;; ASSAY_TEST Inhibition of Bacterial Growth; detection method Absorption (OD600); MEDIA CAMHB; plate type 384well; NBS; CORNING #3640; time 18 hr.
The test system of the next test is Candida albicans. The following applies: Concentration 32 ug.mL-1; ASSAY_TEST Inhibition of Fungal Growth; detection method Absorption (OD530).
Another test concerns Cryptococcus neoformans. The following applies: Concentration 32 ug.mL-1; ASSAY_TEST Inhibition of Fungal Growth; detection method Resazurin; Absorption (OD600-OD570); plate type 384well; NBS; CORNING #3640. In general terms: Alamar Blue is a resazurin reagent that responds to reducing activity.

Structures are written as SMILES. Measured potencies and affinities stand elsewhere.

As for `CCOc1ccc(N(Cc2ccccc2)S(=O)(=O)c2ccc3nncn3c2)cc1`, the Inhibition (in general, the drop in the measured response relative to a control, in per cent) in the test with Klebsiella pneumoniae is 6.93%; with Candida albicans it was 2.75%; with Cryptococcus neoformans, -0.95%.

Regarding `N#Cc1cccc(NC(=O)Cn2nc3c(Oc4ccccc4)nccn3c2=O)c1`, the Inhibition in the test on Klebsiella pneumoniae is recorded as 7.41%; in the test on Candida albicans, 1.17%; in the test with Cryptococcus neoformans, -6.48%.

Turning to `Cc1cc(C)cc(Oc2nc3ccccc3n3c(=O)n(CC(=O)Nc4ccc5c(c4)OCO5)nc23)c1`, the Inhibition in the test with Klebsiella pneumoniae is reported as 6.8%; in the test on Candida albicans, 46.24%; with Cryptococcus neoformans, -19.74%.

In the case of `COc1cccc(CN(c2cccc(F)c2)S(=O)(=O)c2ccc3nnc(C)n3c2)c1`, the Inhibition in the test on Klebsiella pneumoniae was 3.28%; in the test with Candida albicans it was 3.11%; in the test with Cryptococcus neoformans it was -1.07%.

With `O=C(CCc1nnc2c(N3CCCCC3)nc3ccccc3n12)NCc1ccc2c(c1)OCO2`, the Inhibition in the test on Klebsiella pneumoniae is recorded as 14.18%; with Candida albicans, 10.16%; in the test with Cryptococcus neoformans, -25.55%.

For `O=c1c2nn(Cc3cccc([N+](=O)[O-])c3)c(=O)n2ccn1-c1ccccc1`, the Inhibition in the test on Klebsiella pneumoniae is recorded as 9.21%; in the test on Candida albicans it was 0.04%; in the test with Cryptococcus neoformans it was -10.2%.

`O=c1c2nnc(SCc3ccccc3)n2ccn1-c1ccc(Br)cc1`: the Inhibition in the test on Klebsiella pneumoniae is on record as 7.85%; in the test with Candida albicans it was 5.19%; with Cryptococcus neoformans, -7.93%.

For `Cc1cccc(C)c1NC(=O)Cn1nc2c(Sc3ccccc3)nccn2c1=O`, the Inhibition in the test with Klebsiella pneumoniae is -1.09%; in the test with Candida albicans, 0.55%; in the test on Cryptococcus neoformans, -9.17%.

Take `COc1ccc(-c2nc(CSc3nc4ccccc4n4c(C(C)C)nnc34)c(C)o2)cc1`: the Inhibition is recorded as 4.67% with Klebsiella pneumoniae, 2.32% in the test on Candida albicans and -16.11% with Cryptococcus neoformans.

Consider `Cc1ccc(NC(=O)Cn2nc3ccc(SC(C)C)nn3c2=O)cc1F`, for which the Inhibition in the test with Klebsiella pneumoniae is 6.4%; with Candida albicans it was 5.51%; in the test on Cryptococcus neoformans, -6.87%.

In the case of `Cc1cc(C)cc(N(Cc2ccc(Cl)cc2)S(=O)(=O)c2cccn3c(C)nnc23)c1`, the values for the Inhibition in the test with Klebsiella pneumoniae, in the test with Candida albicans and with Cryptococcus neoformans were 4.19%, 0.27% and -8.23%, respectively.

In the case of `Cc1ccc(-n2ccn3c(=O)n(Cc4cccc(F)c4)nc3c2=O)cc1C`, the values for the Inhibition in the test on Klebsiella pneumoniae, with Candida albicans and with Cryptococcus neoformans were 5.72%, 0.74% and -14.54%, respectively.

For `O=C(CSc1nnc2c(=O)n(-c3ccccc3)ccn12)c1ccc(F)cc1`, the Inhibition is recorded as 11% with Klebsiella pneumoniae, 4.07% in the test with Candida albicans and -7.83% with Cryptococcus neoformans.

For the compound `Cc1cc(C)cc(N(Cc2cccc(F)c2)S(=O)(=O)c2cccn3c(C)nnc23)c1`, the Inhibition is given as 2.61% with Klebsiella pneumoniae, 2.81% with Candida albicans and -7.1% in the test on Cryptococcus neoformans.

In the case of `Cc1ccccc1NC(=O)Cn1nc2c(SC3CCCCC3)nccn2c1=O`, the Inhibition in the test on Klebsiella pneumoniae is reported as 5.55%; in the test with Candida albicans, -0.37%; in the test with Cryptococcus neoformans, -26.02%.

As to `CCOc1ccc(-n2ccn3c(SCC(=O)c4ccc(C)cc4)nnc3c2=O)cc1`, the Inhibition in the test with Klebsiella pneumoniae was 10.63%; with Candida albicans it was 1.13%; in the test on Cryptococcus neoformans, -5.35%.

As to `CCc1nnc2c(S(=O)(=O)N(Cc3cccc(F)c3)c3ccccc3)cccn12`, the Inhibition in the test with Klebsiella pneumoniae is on record as 10.23%; in the test with Candida albicans it was 3.58%; with Cryptococcus neoformans, -7.54%.

Consider `CCOc1ccccc1NC(=O)Cn1nc2c(N3CCN(c4ccccc4C)CC3)nccn2c1=O`, for which the results for the Inhibition with Klebsiella pneumoniae, in the test on Candida albicans and in the test on Cryptococcus neoformans were -9.36%, 21.63% and -5.29%, respectively.

With `Cc1ccc(-c2ccc3nn(CC(=O)N4CCN(c5ccc(F)cc5)CC4)c(=O)n3n2)cc1C`, the Inhibition in the test with Klebsiella pneumoniae was 1.03%; in the test on Candida albicans, 7.38%; in the test on Cryptococcus neoformans, -10.89%.

For the compound `COc1ccc(CNC(=O)CSc2nnc3c4cc(-c5ccc(C)cc5)nn4ccn23)cc1`, the Inhibition in the test on Klebsiella pneumoniae was 9.18%; in the test on Candida albicans, 1.16%; in the test with Cryptococcus neoformans it was -27.11%.

Consider `COc1ccc(NC(=O)Cn2nc3c4cc(-c5ccc(C)c(C)c5)nn4ccn3c2=O)cc1Cl`, for which the Inhibition in the test with Klebsiella pneumoniae was 8.4%; with Candida albicans, 6.09%; in the test with Cryptococcus neoformans it was -7.3%.

In the case of `CC1CCN(C(=O)Cn2nc3n(Cc4cccs4)c(=O)c4sccc4n3c2=O)CC1`, the Inhibition in the test with Klebsiella pneumoniae was 0.67%; in the test on Candida albicans, 6.15%; with Cryptococcus neoformans, -10.95%.

Turning to `CCc1nnc2c(S(=O)(=O)N(Cc3cccc(C)c3)c3ccc(C(C)C)cc3)cccn12`, the Inhibition in the test on Klebsiella pneumoniae is 14.47%; in the test with Candida albicans it was 4.99%; in the test on Cryptococcus neoformans, -9.13%.

With `Cc1ccccc1Oc1nccn2c(=O)n(CC(=O)Nc3ccc(F)cc3F)nc12`, the Inhibition with Klebsiella pneumoniae is 11.95%; with Candida albicans, -0.38%; with Cryptococcus neoformans, -8.47%.

Consider `COc1ccc(NC(=O)Cn2nc3ccc(-c4ccccc4)nn3c2=O)cc1`, for which the Inhibition in the test on Klebsiella pneumoniae is 5.42%; with Candida albicans, 2.69%; in the test on Cryptococcus neoformans, -8.43%.

For `O=C(Cn1nc2c3sc(N4CCCC4)nc3ncn2c1=O)Nc1ccccc1Cl`, the values for the Inhibition in the test with Klebsiella pneumoniae, in the test on Candida albicans and in the test with Cryptococcus neoformans were 7.88%, 4.36% and -9.84%, respectively.

Regarding `CC(C)c1nnc2c(=O)n(CC(=O)Nc3ccc(Br)cc3F)c3ccccc3n12`, the Inhibition with Klebsiella pneumoniae is 12.63%; with Candida albicans, 1.97%; in the test with Cryptococcus neoformans, -15.71%.

Take `COc1ccc(-c2cc3c4nn(CC(=O)Nc5cccc(C)c5)c(=O)n4ccn3n2)cc1`: the Inhibition in the test with Klebsiella pneumoniae is 3.49%; in the test on Candida albicans, 3.36%; with Cryptococcus neoformans, -17.04%.
